Laboratory results published in PubChem BioAssay AID1159580 (chemical genetic matrix, 2015).
The whole screen tested about 5,500 compounds, of which about 2,000 (36%) were called active. Not shown: some 18% with an inconclusive outcome. Cut-off read from the data, not from the text of the source: active = normalized growth mostly below about 0.91 (no sharp cut-off); inconclusive = no clear call, values can overlap the other calls; inactive = mostly above about 0.92. Some of the results follow.

Experiment: chemical genetic growth profiling, strain panel (AID 1159580);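 note: tested at 20 µM; growth read once vehicle control cultures reached saturation at 30 °C; 1 = growth at the plate median or of vehicle wells; lower values mean less growth of the strain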
Conditions: growth OD

Measured: normalized growth

CC(N)C(O)c1ccc(O)c(O)c1 (stereo unspecified)
inactive: S. cerevisiae deletion strains, locus YAL013W, strain DEP1, hits give low values 1 | S. cerevisiae deletion strains, locus YBR021W, strain FUR4, hits give low values 0.982 | S. cerevisiae deletion strains, locus YBR229C, strain ROT2, hits give low values 0.98 | S. cerevisiae deletion strains, locus YCL029C, strain bik1, hits give low values 0.981 | S. cerevisiae deletion strains, locus YDL035C, strain GPR1, hits give low values 0.988 | S. cerevisiae deletion strains, locus YDL074C, strain BRE1, hits give low values 1.02 | S. cerevisiae deletion strains, locus YDL101C, strain DUN1, hits give low values 0.998 | S. cerevisiae deletion strains, locus YDL134C, strain PPH21, hits give low values 1.01 | S. cerevisiae deletion strains, locus YDL185W, strain tfp1, hits give low values 0.977 | S. cerevisiae deletion strains, locus YDL192W, strain arf1, hits give low values 0.973 | S. cerevisiae deletion strains, locus YDR101C, strain arx1, hits give low values 0.992 | S. cerevisiae deletion strains, locus YDR150W, strain NUM1, hits give low values 0.999 | S. cerevisiae deletion strains, locus YDR162C, strain NBP2, hits give low values 1.04 | S. cerevisiae deletion strains, locus YDR318W, strain mcm21, hits give low values 0.979 | S. cerevisiae deletion strains, locus YDR388W, hits give low values 0.98 | S. cerevisiae deletion strains, locus YDR502C, strain sam2, hits give low values 0.999 | S. cerevisiae deletion strains, locus YEL061C, strain CIN8, hits give low values 0.998 | S. cerevisiae deletion strains, locus YER110C, hits give low values 0.97 | S. cerevisiae deletion strains, locus YER155C, strain BEM2, hits give low values 0.994 | S. cerevisiae deletion strains, locus YER167W, strain BCK2, hits give low values 0.98 | S. cerevisiae deletion strains, locus YGL078C, strain dbp3, hits give low values 0.994 | S. cerevisiae deletion strains, locus YGL086W, strain mad1, hits give low values 0.98 | S. cerevisiae deletion strains, locus YGL248W, strain PDE1, hits give low values 0.991 | S. cerevisiae deletion strains, locus YGR078C, strain PAC10, hits give low values 1.02 | S. cerevisiae deletion strains, locus YGR135W, strain pre9, hits give low values 1.01 | S. cerevisiae deletion strains, locus YGR229C, strain SMI1, hits give low values 1.02 | S. cerevisiae deletion strains, locus YGR252W, strain gcn5, hits give low values 0.901 | S. cerevisiae deletion strains, locus YHR030C, strain SLT2, hits give low values 0.99 | S. cerevisiae deletion strains, locus YHR079C, strain IRE1 (second series), hits give low values 0.976 | S. cerevisiae deletion strains, locus YHR094C, strain hxt1, hits give low values 0.988 | S. cerevisiae deletion strains, locus YHR129C, strain ARP1, hits give low values 0.997 | S. cerevisiae deletion strains, locus YHR200W, strain rpn10, hits give low values 0.971 | S. cerevisiae deletion strains, locus YIL066C, strain RNR3, hits give low values 0.986 | S. cerevisiae deletion strains, locus YIL073C, strain SPO22, hits give low values 0.958 | S. cerevisiae deletion strains, locus YIL125W, strain kgd1, hits give low values 0.988 | S. cerevisiae deletion strains, locus YIR030C, strain dcg1, hits give low values 0.993 | S. cerevisiae deletion strains, locus YJL095W, strain BCK1, hits give low values 1.02 | S. cerevisiae deletion strains, locus YJL134W, strain LCB3, hits give low values 0.993 | S. cerevisiae deletion strains, locus YJL168C, strain set2, hits give low values 0.984 | S. cerevisiae deletion strains, locus YJL187C, strain SWE1 (second series), hits give low values 1.01 | S. cerevisiae deletion strains, locus YJR043C, strain POL32, hits give low values 1.01 | S. cerevisiae deletion strains, locus YJR075W, strain HOC1, hits give low values 1.01 | S. cerevisiae deletion strains, locus YKL009W, strain mrt4, hits give low values 0.972 | S. cerevisiae deletion strains, locus YKL068W, hits give low values 0.991 | S. cerevisiae deletion strains, locus YKL085W, strain MDH1 (second series), hits give low values 0.98 | S. cerevisiae deletion strains, locus YKL085W, strain MDH1, hits give low values 0.98 | S. cerevisiae deletion strains, locus YKL190W, strain CNB1, hits give low values 1 | S. cerevisiae deletion strains, locus YKR001C, strain vps1, hits give low values 0.993 | S. cerevisiae deletion strains, locus YLR039C, strain RIC1, hits give low values 1.01 | S. cerevisiae deletion strains, locus YLR058C, strain SHM2, hits give low values 0.989 | S. cerevisiae deletion strains, locus YLR102C, strain apc9, hits give low values 0.989 | S. cerevisiae deletion strains, locus YLR262C, strain YPT6, hits give low values 0.997 | S. cerevisiae deletion strains, locus YLR268W, strain sec22, hits give low values 1.01 | S. cerevisiae deletion strains, locus YLR330W, strain CHS5, hits give low values 0.99 | S. cerevisiae deletion strains, locus YLR342W, strain FKS1 (second series), hits give low values 0.976 | S. cerevisiae deletion strains, locus YLR371W, strain rom2, hits give low values 0.971 | S. cerevisiae deletion strains, locus YLR418C, strain cdc73, hits give low values 1.04 | S. cerevisiae deletion strains, locus YML016C, strain PPZ1, hits give low values 0.991 | S. cerevisiae deletion strains, locus YML032C, strain rad52, hits give low values 0.971 | S. cerevisiae deletion strains, locus YML124C, strain tub3, hits give low values 0.983 | S. cerevisiae deletion strains, locus YMR078C, strain ctf18, hits give low values 0.971 | S. cerevisiae deletion strains, locus YMR223W, strain ubp8, hits give low values 0.968 | S. cerevisiae deletion strains, locus YMR263W, strain SAP30, hits give low values 1.02 | S. cerevisiae deletion strains, locus YMR307W, strain GAS1, hits give low values 0.95 | S. cerevisiae deletion strains, locus YNL067W, strain RPL9B, hits give low values 1.02 | S. cerevisiae deletion strains, locus YNL128W, strain TEP1, hits give low values 0.996 | S. cerevisiae deletion strains, locus YNL153C, strain GIM3, hits give low values 1.03 | S. cerevisiae deletion strains, locus YNL233W, strain BNI4, hits give low values 1.02 | S. cerevisiae deletion strains, locus YNL250W, strain rad50, hits give low values 0.978 | S. cerevisiae deletion strains, locus YNL271C, strain bni1, hits give low values 0.973 | S. cerevisiae deletion strains, locus YNL298W, strain CLA4, hits give low values 0.982 | S. cerevisiae deletion strains, locus YNL307C, strain MCK1, hits give low values 0.99 | S. cerevisiae deletion strains, locus YNL322C, strain KRE1, hits give low values 0.997 | S. cerevisiae deletion strains, locus YNR052C, strain pop2, hits give low values 0.959 | S. cerevisiae deletion strains, locus YOL006C, strain TOP1, hits give low values 1.02 | S. cerevisiae deletion strains, locus YOL012C, strain htz1 0.931 | S. cerevisiae deletion strains, locus YOL147C, strain pex11, hits give low values 0.983 | S. cerevisiae deletion strains, locus YOR061W, strain CKA2, hits give low values 0.998 | S. cerevisiae deletion strains, locus YOR069W, strain VPS5, hits give low values 0.991 | S. cerevisiae deletion strains, locus YOR136W, strain idh2, hits give low values 0.972 | S. cerevisiae deletion strains, locus YOR144C, strain elg1, hits give low values 0.977 | S. cerevisiae deletion strains, locus YOR184W, strain ser1, hits give low values 0.971 | S. cerevisiae deletion strains, locus YOR316C, strain cot1, hits give low values 0.981 | S. cerevisiae deletion strains, locus YPL055C, strain LGE1, hits give low values 1.03 | S. cerevisiae deletion strains, locus YPL241C, strain CIN2, hits give low values 1 | S. cerevisiae deletion strains, locus YPR119W, strain clb2, hits give low values 0.995 | S. cerevisiae deletion strains, locus YPR141C, strain kar3, hits give low values 0.976 | S. cerevisiae deletion strains, locus YPR163C, strain tif3, hits give low values 0.987 | S. cerevisiae deletion strains, locus YPR167C, strain met16, hits give low values 0.986 | S. cerevisiae deletion strains, strain wtn01, hits give low values 1.01 | S. cerevisiae strains, strain wild type, hits give low values 0.994
